The Kd is the constant that tells how readily two partners part at equilibrium.

In the first assay the target is T1, Eip93f (Drosophila melanogaster, UniProt Q9VD60 752-830).
T1 sequence: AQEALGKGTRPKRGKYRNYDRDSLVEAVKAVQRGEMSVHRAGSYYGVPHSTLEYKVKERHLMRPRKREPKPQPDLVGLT
The assay can be described thus: FP; 33 mM phosphate pH 7.0, 90 mM NaCl, 0.01% Tween 20, 0.1 mM DTT, 0.5% agarose; room temperature. Conditions: tags: N-GST (pGEX-6P-1, kept); dsDNA, one strand shown.
As for CATACCCGAAAATCG, the binding signal is 1.36 Kd / Kd of best base at the position.
Turning to CATAGCCGAAGATCG, the binding signal was 9.46 Kd / Kd of best base at the position.
Same read-out and setting: for CATAGCCGACAATCG the value was 20.2 Kd / Kd of best base at the position.
On to CATAGCCGATAATCG, for which the binding signal is 12.1 Kd / Kd of best base at the position.
Still for that read-out and setting: for CATAGCCGAATATCG the value was 2.21 Kd / Kd of best base at the position; for CATAGCCGAACATCG, 5.65 Kd / Kd of best base at the position.

For the next assay, the target named is T2, Br (Drosophila melanogaster, UniProt Q24206 697-775).
T2 sequence: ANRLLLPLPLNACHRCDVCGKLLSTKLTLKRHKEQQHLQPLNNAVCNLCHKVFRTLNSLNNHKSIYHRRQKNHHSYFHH
The assay is described as above. Particulars: tags: N-GST (pGEX-6P-1, kept); dsDNA, one strand shown.
As for GGAACTAGAAAAC, the binding signal is 4.4 Kd / Kd of best base at the position.
On the same count and under the same terms, with AGAATTAGAAAAC the figure was 1.96 Kd / Kd of best base at the position; with GGAATAAGAAAAC, > 1590 Kd / Kd of best base at the position.
On the same count and under the same terms, for GGAATTAGAAACC the value was 1.42 Kd / Kd of best base at the position; for GGCATTAGAAAAC, 2.73 Kd / Kd of best base at the position; for GGATTTAGAAAAC, 2.42 Kd / Kd of best base at the position.
The same measure, in the same setting: for GGAATTAGAAAGC the value was 1.36 Kd / Kd of best base at the position; for GGAATTAGAAATC, 1.02 Kd / Kd of best base at the position; for GGAATTAGAACAC, 1.98 Kd / Kd of best base at the position.
For GGAATTACAAAAC, the binding signal is 109 Kd / Kd of best base at the position.
On the same count and under the same terms, for CGAATTAGAAAAC the value was 1.68 Kd / Kd of best base at the position; for GGTATTAGAAAAC, 2.13 Kd / Kd of best base at the position; for GGAGTTAGAAAAC, 2.41 Kd / Kd of best base at the position.
The same measure, in the same setting: for GGAATGAGAAAAC the value was > 1590 Kd / Kd of best base at the position; for GGAATTAGAAGAC, 1.24 Kd / Kd of best base at the position.
As for GCAATTAGAAAAC, the binding signal is 3.05 Kd / Kd of best base at the position.
On the same count and under the same terms, for GAAATTAGAAAAC the value was 2.08 Kd / Kd of best base at the position.
Still for that read-out and setting: for GGAATTAGCAAAC the value was 6.43 Kd / Kd of best base at the position; for GGAAATAGAAAAC, 7.11 Kd / Kd of best base at the position.
Consider GGAATTAGAAAAC, for which the Kd is around 6.3 nM.
For GGAATTAGAGAAC, the binding signal is 2.43 Kd / Kd of best base at the position.
On the same count and under the same terms, with GGAATTTGAAAAC the figure was 23.5 Kd / Kd of best base at the position; with GGAATCAGAAAAC, > 1590 Kd / Kd of best base at the position.
On the same count and under the same terms, for GGAATTAGGAAAC the value was 2.63 Kd / Kd of best base at the position; for GGAATTAGAAAAT, 1.5 Kd / Kd of best base at the position.
The same measure, in the same setting: for TGAATTAGAAAAC the value was 2.02 Kd / Kd of best base at the position; for GGAATTAGATAAC, 1.59 Kd / Kd of best base at the position.
Regarding GGAATTAGTAAAC, the binding signal is 6.81 Kd / Kd of best base at the position.
As to GGAATTAGAAAAG, the binding signal was 1.23 Kd / Kd of best base at the position.
The same measure, in the same setting: with GTAATTAGAAAAC the figure was 2.7 Kd / Kd of best base at the position; with GGAATTAGAATAC, 1.82 Kd / Kd of best base at the position; with GGAATTAAAAAAC, > 1590 Kd / Kd of best base at the position.
The same measure, in the same setting: with GGAATTATAAAAC the figure was 59.2 Kd / Kd of best base at the position.
